The record followed here is PubChem BioAssay.

The target of assay [1] is Albumin (Bos taurus) (UniProt P02769). As to the kind of experiment: compounds binding labelled BSA control protein – biochemical, small-molecule microarray, Alexa647 label, 635/667 nm fluorescence, artefact control for SMM control protein annotation, profiling panel (AID 1118).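 Further: score merges 667 nm emission intensity and signal-to-noise per printed compound spot.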 The following applies: BSA-A647 binding, fluorescence 635 nm, higher = more signal.
Assay [2] in a line: probe aXIP binding to arrayed compounds – biochemical, NeuroSMM set, 635/667 nm fluorescence, primary screen (AID 1119).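 Further: probe is the protein aXip251-270 applied at 1 µg/mL to compound-printed slides; binding of probe to printed compounds measured as 667 nm fluorescence plus signal to noise.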 The note with it: small-molecule microarray, higher = more signal, called active from +8 up or from −8 down.
The nature of assay [3]: probe aNOTCH3 binding on compound microarray – biochemical, small-molecule microarray, 635/667 nm fluorescence, primary screen (AID 1120).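 Further: probe is a biotin-tagged antibody raised against NOTCH3 rather than NOTCH3 protein; score merges spot fluorescence near 667 nm with spot signal to noise.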 The note with it: higher = more signal.
Assay [4] can be described thus: probe aNOTCH2 binding on compound microarray – biochemical, small-molecule microarray, 635/667 nm fluorescence, primary screen (AID 1121).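 Further: score merges feature fluorescence read at 667 nm with its signal to noise.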 The note with it: higher = more signal.
The target in assay [5] is Carbonic anhydrase 2 (Homo sapiens) (UniProt P00918). The experiment in a line: compounds binding carbonic anhydrase 2 – biochemical, small-molecule microarray, Alexa647-labelled CAII, profiling panel (AID 1122). The note with it: CAII-A647 binding fluorescence, higher = more signal.
A short description of assay [6]: COS7 lysate on small-molecule microarray, probe aHis, 635 nm (AID 1123).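 Further: z-score combines 667nm fluorescence intensity with signal-to-noise per printed compound spot.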 The following applies: COS7 cell lysate, fluorescence, higher = more signal.
Assay [7] in a line: probe aLAP1 signal on lysate-treated microarray – cell lysate, small-molecule microarray, COS7 lysate, primary screen (AID 1124).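 Further: lysate comes from COS7 cells expressing LAP1 and is applied at 0.3 µg/mL; score merges spot fluorescence near 667 nm with signal-to-noise over triplicate slides.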 The note with it: probe aLAP1, fluorescence, higher = more signal.
Assay [8] relates to Sam68 (KHDRBS1). As to the kind of experiment: compounds binding KHDRBS1 protein – biochemical, small-molecule microarray, 635 nm fluorescence, primary screen (AID 1125).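 Further: score merges 667 nm channel intensity with signal to noise over triplicate slides.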 The following applies: higher = more signal.
Assay [9] deals with Chordin-like protein 2 (CHRDL2). As to the kind of experiment: compounds binding chordin-like 2 – biochemical, small-molecule microarray, 635 nm fluorescence, primary screen (AID 1126).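 Further: printed compound slides probed with Chrdl2 protein at 4 µg/mL for 1 h at 4 C; score merges 667 nm emission intensity with signal to noise over three replicate slides.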 The note with it: fluorescence 635 nm, higher = more signal.
In assay [10] the target is Concanavalin-A (Canavalia ensiformis) (UniProt P02866). As to the kind of experiment: compounds binding concanavalin A lectin – biochemical, small-molecule microarray, Alexa647 label, 635 nm, artefact control for SMM control protein annotation, primary screen (AID 1127).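 Further: z combines 667 nm emission intensity with signal-to-noise across three replicate slides.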 The following applies: ConA-A647 binding fluorescence, higher = more signal.
Assay [11] in a line: compounds binding Alexa647 anti-His antibody – biochemical, small-molecule microarray, 635 nm fluorescence, artefact control for SMM control protein annotation, primary screen (AID 1128).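 Further: score merges feature fluorescence with signal-to-noise for each printed compound spot.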 The note with it: higher = more signal.
For assay [12], the system named is Human papillomavirus type 1a E7 protein (residues 1-88). The experiment in a line: HPV1a E7 small-molecule binders, primary screen, biochemical, small-molecule microarray, residues 1-88, 635 nm (AID 1129). The following applies: small-molecule microarray binding, fluorescence 635 nm; higher = more signal.
Assay [13] addresses Focal adhesion kinase 1 (Homo sapiens) (UniProt Q05397). The experiment in a line: PTK2 protein binding on printed compound slides – biochemical, small-molecule microarray, 635/667 nm fluorescence, BSA, DTT, primary screen (AID 1130).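 Further: composite of spot emission at 667 nm and signal to noise over triplicate slides.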 The following applies: 635 nm fluorescence, higher = more signal.
The subject of assay [14] is Fibrinogen (Alexa647-labelled). The experiment in a line: Alexa647-fibrinogen binding to printed small molecules – biochemical, small-molecule microarray, 635/667 nm fluorescence, artefact control for SMM control-protein annotation, profiling panel (AID 1131).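 Further: z-score merges 667 nm fluorescence with per-spot signal-to-noise over triplicate slides.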 The note with it: fibrinogen-A647 binding fluorescence, higher = more signal.
Assay [15] addresses Follistatin (Homo sapiens) (UniProt P19883). The experiment in a line: FST protein binding to printed compounds – biochemical, small-molecule microarray, 635/667 nm fluorescence, primary screen (AID 1132). The following applies: 635 nm fluorescence, higher = more signal.
For assay [16], the target named is Fibroblast growth factor 2 (Homo sapiens) (UniProt P09038). The experiment in a line: basic fibroblast growth factor binding to printed compounds – biochemical, small-molecule microarray, 635/667 nm fluorescence, primary screen (AID 1133). The following applies: FGF2, fluorescence 635/667, higher = more signal.
The nature of assay [17]: JC-1 mitochondrial potential readout, lung cancer cells – cell-based, A549, JC-1 fluorescence, basal, 24 h, 100 nL, profiling panel (AID 1138).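 Further: A549 lung adenocarcinoma cells under basal conditions with no added stimulus; test concentration not given here.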 The note with it: higher = more signal.
The subject of assay [18] is Lefty1. The experiment in a line: Lefty1 protein binding to printed compounds – biochemical, small-molecule microarray, 635/667 nm fluorescence, primary screen (AID 1139). The following applies: fluorescence 635/667, higher = more signal.
Assay [19] concerns wheat germ agglutinin (Triticum aestivum), Alexa647-labelled. As to the kind of experiment: Alexa647-WGA lectin binding to printed small molecules – biochemical, small-molecule microarray, 635/667 nm fluorescence, artefact control for SMM control-protein annotation, profiling panel (AID 1140).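 Further: score merges 667 nm feature emission with signal to noise over triplicate slides.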 The note with it: WGA-A647 binding, 635 nm fluorescence, higher = more signal.
In assay [20] the target is Luciferin 4-monooxygenase (Photinus pyralis) (UniProt P08659). As to the kind of experiment: inhibition of purified Photinus pyralis luciferase – biochemical, luminescence, purified enzyme, 2006 set, primary screen (AID 1141).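 Further: cell-free assay with purified firefly luciferase at 100 ng per well in PBS; test concentration not given here.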 The note with it: purified firefly luciferase, SteadyGlo luminescence, 30 min; higher = more signal, called active from +8 up or from −8 down.

Calls of active or inactive are those of the source.

Sequence of Concanavalin-A (Canavalia ensiformis) (P02866 whole entry, looked up): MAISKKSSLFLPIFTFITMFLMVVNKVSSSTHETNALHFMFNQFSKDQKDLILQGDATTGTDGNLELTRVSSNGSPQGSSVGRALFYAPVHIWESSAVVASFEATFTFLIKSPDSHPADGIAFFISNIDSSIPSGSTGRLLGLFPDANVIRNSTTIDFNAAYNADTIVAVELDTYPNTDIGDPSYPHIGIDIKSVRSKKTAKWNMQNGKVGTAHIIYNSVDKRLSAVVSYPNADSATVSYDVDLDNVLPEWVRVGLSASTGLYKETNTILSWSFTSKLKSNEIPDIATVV
Sequence of Focal adhesion kinase 1 (Homo sapiens) (Q05397 whole entry, looked up): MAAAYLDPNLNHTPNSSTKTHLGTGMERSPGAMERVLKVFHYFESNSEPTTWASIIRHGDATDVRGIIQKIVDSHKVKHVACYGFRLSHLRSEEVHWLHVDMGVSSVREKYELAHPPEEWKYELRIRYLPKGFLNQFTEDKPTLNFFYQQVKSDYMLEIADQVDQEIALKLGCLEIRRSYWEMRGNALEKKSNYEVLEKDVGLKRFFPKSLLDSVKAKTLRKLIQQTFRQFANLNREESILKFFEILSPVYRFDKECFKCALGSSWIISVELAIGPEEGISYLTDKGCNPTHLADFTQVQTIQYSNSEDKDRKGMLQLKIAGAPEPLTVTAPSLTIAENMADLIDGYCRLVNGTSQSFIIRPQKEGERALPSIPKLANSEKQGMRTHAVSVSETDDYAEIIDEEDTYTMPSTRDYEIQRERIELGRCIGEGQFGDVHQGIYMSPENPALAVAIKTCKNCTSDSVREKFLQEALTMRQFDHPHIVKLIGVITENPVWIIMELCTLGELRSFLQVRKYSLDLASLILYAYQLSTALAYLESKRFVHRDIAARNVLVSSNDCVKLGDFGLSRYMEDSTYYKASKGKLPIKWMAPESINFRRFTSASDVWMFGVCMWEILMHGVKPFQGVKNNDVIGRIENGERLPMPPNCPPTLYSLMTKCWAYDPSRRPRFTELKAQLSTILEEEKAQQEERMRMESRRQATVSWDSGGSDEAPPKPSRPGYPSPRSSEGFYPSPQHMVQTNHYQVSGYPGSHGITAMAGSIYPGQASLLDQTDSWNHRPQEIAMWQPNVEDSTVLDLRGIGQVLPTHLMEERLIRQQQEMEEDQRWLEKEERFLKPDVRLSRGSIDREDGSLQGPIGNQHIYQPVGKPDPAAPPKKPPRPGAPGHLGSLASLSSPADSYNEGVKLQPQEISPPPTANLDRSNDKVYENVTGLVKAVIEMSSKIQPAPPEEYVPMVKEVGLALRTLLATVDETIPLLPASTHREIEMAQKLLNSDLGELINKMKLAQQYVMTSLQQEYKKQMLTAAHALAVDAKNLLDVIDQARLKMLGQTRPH
Sequence of Luciferin 4-monooxygenase (Photinus pyralis) (P08659 whole entry, looked up): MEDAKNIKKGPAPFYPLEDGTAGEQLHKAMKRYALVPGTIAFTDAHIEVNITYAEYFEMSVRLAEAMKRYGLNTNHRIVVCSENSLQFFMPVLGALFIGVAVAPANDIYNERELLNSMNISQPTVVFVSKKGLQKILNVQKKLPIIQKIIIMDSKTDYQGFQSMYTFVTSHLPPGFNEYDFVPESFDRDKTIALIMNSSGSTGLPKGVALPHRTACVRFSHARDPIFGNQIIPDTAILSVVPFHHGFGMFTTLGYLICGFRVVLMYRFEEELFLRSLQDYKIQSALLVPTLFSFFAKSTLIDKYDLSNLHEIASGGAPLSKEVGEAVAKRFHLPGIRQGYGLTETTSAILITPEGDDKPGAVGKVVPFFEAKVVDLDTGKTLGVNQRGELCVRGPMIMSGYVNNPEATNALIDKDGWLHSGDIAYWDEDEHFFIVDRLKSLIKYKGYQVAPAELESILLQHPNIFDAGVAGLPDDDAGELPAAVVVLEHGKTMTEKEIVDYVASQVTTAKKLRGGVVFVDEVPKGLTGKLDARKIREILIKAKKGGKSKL
Sequence of Albumin (Bos taurus) (P02769 whole entry, looked up): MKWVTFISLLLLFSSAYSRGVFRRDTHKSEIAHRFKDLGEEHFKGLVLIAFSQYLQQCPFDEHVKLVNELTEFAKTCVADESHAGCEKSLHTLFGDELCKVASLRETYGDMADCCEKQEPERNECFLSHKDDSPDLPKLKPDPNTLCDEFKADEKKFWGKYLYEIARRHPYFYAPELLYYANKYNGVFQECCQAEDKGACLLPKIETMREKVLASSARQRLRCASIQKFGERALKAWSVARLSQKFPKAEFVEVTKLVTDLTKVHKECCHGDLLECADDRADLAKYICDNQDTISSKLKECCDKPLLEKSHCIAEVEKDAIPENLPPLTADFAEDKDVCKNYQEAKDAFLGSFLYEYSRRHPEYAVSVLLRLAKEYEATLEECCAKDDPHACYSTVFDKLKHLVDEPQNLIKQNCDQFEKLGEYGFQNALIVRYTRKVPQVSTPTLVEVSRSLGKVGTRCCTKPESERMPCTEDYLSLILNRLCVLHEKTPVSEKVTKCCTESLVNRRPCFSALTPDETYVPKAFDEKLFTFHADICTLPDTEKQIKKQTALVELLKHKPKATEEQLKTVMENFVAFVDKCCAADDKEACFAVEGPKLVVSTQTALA
Sequence of Fibroblast growth factor 2 (Homo sapiens) (P09038 whole entry, looked up): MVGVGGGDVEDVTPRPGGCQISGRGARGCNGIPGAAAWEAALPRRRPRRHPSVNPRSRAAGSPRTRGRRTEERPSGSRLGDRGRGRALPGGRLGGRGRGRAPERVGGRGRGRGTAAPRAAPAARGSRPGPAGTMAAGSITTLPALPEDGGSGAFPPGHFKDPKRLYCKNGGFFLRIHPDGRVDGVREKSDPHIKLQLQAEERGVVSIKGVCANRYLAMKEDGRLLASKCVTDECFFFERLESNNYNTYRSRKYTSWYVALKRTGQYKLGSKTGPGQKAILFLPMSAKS
Sequence of Follistatin (Homo sapiens) (P19883 whole entry, looked up): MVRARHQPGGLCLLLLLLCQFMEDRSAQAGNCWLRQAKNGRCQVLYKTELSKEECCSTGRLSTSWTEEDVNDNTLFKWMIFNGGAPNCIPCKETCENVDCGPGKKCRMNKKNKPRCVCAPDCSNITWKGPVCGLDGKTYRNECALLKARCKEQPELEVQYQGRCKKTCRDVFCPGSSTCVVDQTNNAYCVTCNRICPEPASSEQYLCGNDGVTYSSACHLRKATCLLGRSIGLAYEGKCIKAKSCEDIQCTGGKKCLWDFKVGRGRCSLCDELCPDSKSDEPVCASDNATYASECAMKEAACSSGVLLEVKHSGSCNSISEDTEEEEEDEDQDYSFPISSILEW

As for `CC(=O)c1ccc(C(O)C2C=CC3C(=O)N(c4ccccc4)C(=O)C3N2Nc2ccc(C(C)C)cc2)cc1` (stereo not given), the composite z-score in assay [1] came out at 0.0031; in assay [3] it was 0.247; in assay [4], 0.216; in assay [5], 0.666; in assay [6], 1.97; in assay [7], 0.463. The composite z-score in assay [8] is 1.13; in [9], -0.185; in assay [10], 1.13; in assay [11], 0.779; in assay [12], 1.23; in assay [13] it was 0.329. Besides, the composite z-score in assay [14] is 0.939; in [15], 1.13; in assay [16], 1.1; in [18], -0.212; in assay [19], 1.17. For the same compound, in assay [2], the composite Z-score was -0.275 (inactive). In addition, the z-score in assay [17] was 0.678; in assay [20] it was -1.41 (inactive).
On to `CCCc1cc2c(n1CCc1ccc(Cl)cc1)C(C)C1CN(C(=O)c3ccccc3)C(C)(C(=O)OC)C21` (stereo not given), for which the composite z-score in [1] worked out at 1.03; in [3] it was 0.201; in assay [4], 0.203; in assay [5], 0.862; in assay [6], 2.94; in [7], 1.07. Also, the composite z-score in [8] is 1.03; in [9], -1.75; in assay [10], 1.16; in assay [11] it was 1.6; in [12] it was 1.22; in assay [13] it was 1.96. Besides, the composite z-score is 1.02 in assay [14]; 0.114 in assay [15]; -1.41 in [16]; -0.766 in [18]; 1.34 in assay [19]. Also, in assay [2], the composite Z-score is 0.313 (inactive). Also, the z-score in assay [17] was 1.25; in assay [20], -0.548 (inactive).
For the compound `CN(C)CCCNC(=O)[C@@]1(C)c2ccccc2C(=O)N(Cc2ccc(OC(F)(F)F)cc2)[C@H]1c1ccc(CO)cc1`, the composite z-score in [1] was 0.548; in assay [3], -0.139; in assay [4], -0.0357; in assay [5] it was 0.706; in [6] it was 1.83; in assay [7] it was 1.03. The composite z-score in assay [8] is 0.0786; in assay [9], -0.616; in assay [10], -0.451; in assay [11] it was 0.117; in assay [12], 0.365; in [13] it was 0.37. Also, the composite z-score in [14] was 0.294; in assay [15] it was 0.948; in assay [16], 0.389; in assay [18] it was -0.425; in assay [19] it was 0.668. The composite Z-score in assay [2] was 0.0333 (inactive). For the same compound, the z-score in assay [17] was -0.664; in assay [20], 0.14 (inactive).
Consider `CN(C)c1ccc(C(O)C2C=CC3C(=O)N(Cc4ccccc4)C(=O)C3N2n2cnnc2)cc1` (stereo not given), for which the composite z-score in assay [1] was -0.184; in assay [3], -0.0023; in assay [4], -0.0993; in [5], 0.244; in [6] it was 0.0348; in assay [7], -0.0894. Also, the composite z-score in assay [8] was -0.671; in [9] it was 0.245; in [10], -0.46; in [11], 0.108; in assay [12] it was 0.115; in [13], -0.535. The composite z-score in [14] is 0.32; in assay [15], 0.225; in assay [16], 0.239; in [18] it was -0.231; in [19], 0.0743. Also, the composite Z-score in [2] was 0.111 (inactive). Also, the z-score in assay [17] is -0.269; in assay [20], -1.66 (inactive).
As to `C=C(CCCC)/C(=C/C[C@H](OC(=O)c1ccncc1)c1ccc(OCCO)cc1)c1cnc2ccccc2c1`, the composite z-score was 0.667 in assay [1]; 0.0533 in assay [3]; -0.0891 in assay [4]; 0.755 in assay [5]; 1.74 in [6]; 0.111 in [7]. Further, the composite z-score was found to be 1.31 in [8]; 1.11 in assay [9]; 1.13 in assay [10]; 2.06 in assay [11]; 1.23 in assay [12]; 0.525 in [13]. For the same compound, the composite z-score in assay [14] turned out to be 0.892; in [15], 1.28; in assay [16] it was 1.02; in assay [18], 1.27; in assay [19] it was 1.36. Also, the composite Z-score in assay [2] was -0.0072 (inactive). The values for the z-score in [17] and in assay [20] were 2.39 and -1.83 (inactive), respectively.
Take `COc1ccc(C(=O)Nc2ccc3c(c2)[C@@]2(O[C@H](CCO)[C@@H]([Si](C)(C)c4ccc(OC)cc4)[C@@H]2C)C(=O)N3Cc2ccccc2)cc1`: the composite z-score in assay [1] was -0.351; in assay [3], -0.0647; in assay [4] it was -0.0357; in assay [5] it was 0.124; in assay [6], 0.88; in assay [7] it was 0.556. Moreover, the composite z-score in assay [8] was determined as 0.973; in assay [9], 0.268; in assay [10], 0.637; in assay [11] it was 0.829; in assay [12] it was 0.989; in assay [13], 0.397. In addition, the composite z-score in assay [14] worked out at 0.592; in assay [15], 1.25; in assay [16] it was 1.45; in [18], 0.792; in assay [19] it was 0.413. Moreover, the composite Z-score in [2] was 0.004 (inactive). The z-score in assay [17] was -1.3; in assay [20] it was -0.585 (inactive).
